Assay results published in publication PMC7862700, “An all-to-all approach to the identification of sequence-specific readers for epigenetic DNA modifications on cytosine”.

Columns and labels:
Test in all cases: DAPPL (digital affinity profiling via proximity ligation, sequencing); 10 mM Tris-HCl pH 7.5, 50 mM NaCl, 1 mM DTT, 4% glycerol, room temperature, 30 min; GST-TFs on glutathione beads, 16-mer random dsDNA library, 0.1% formaldehyde crosslink after washing; high values mean tight binding
Settings in all cases: protein: recombinant; tags: N-terminal GST; dsDNA, one strand shown
FLI1 = target: T1, FLI1 (Homo sapiens, UniProt Q01543 1-452)
T1 sequence: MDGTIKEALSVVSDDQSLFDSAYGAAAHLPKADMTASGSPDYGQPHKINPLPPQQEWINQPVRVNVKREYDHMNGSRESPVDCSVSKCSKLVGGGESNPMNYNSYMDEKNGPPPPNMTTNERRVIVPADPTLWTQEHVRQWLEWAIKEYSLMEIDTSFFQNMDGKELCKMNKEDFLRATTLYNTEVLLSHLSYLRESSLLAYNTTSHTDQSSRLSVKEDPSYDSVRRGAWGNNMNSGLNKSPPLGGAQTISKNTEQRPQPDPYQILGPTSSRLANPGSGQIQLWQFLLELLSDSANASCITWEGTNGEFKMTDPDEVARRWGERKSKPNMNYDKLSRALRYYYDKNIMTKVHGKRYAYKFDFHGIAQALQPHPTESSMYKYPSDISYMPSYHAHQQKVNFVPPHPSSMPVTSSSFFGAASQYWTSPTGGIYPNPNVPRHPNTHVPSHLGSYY
Summary of the method: (§1)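 Sequencing on an Illumina NextSeq500 followed washing, crosslinking with 0.1% formaldehyde, proximity ligation (BsaI/T4 ligase, 1 h, 37 °C) and PCR amplification of pools that had been incubated for 30 min at room temperature with 200 nmole of a random double-stranded 16-mer DNA library in Tris/NaCl/DTT/glycerol buffer. Each pool held DNA-barcoded human transcription factors, expressed in yeast as GST fusions and captured on glutathione beads, plus a tag-only sample. Binding signal is a hexamer's read frequency for a factor divided by its frequency in the tag-only sample.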

ELK1 = target: T2, ELK1 (Homo sapiens, UniProt P19419 1-428)
T2 sequence: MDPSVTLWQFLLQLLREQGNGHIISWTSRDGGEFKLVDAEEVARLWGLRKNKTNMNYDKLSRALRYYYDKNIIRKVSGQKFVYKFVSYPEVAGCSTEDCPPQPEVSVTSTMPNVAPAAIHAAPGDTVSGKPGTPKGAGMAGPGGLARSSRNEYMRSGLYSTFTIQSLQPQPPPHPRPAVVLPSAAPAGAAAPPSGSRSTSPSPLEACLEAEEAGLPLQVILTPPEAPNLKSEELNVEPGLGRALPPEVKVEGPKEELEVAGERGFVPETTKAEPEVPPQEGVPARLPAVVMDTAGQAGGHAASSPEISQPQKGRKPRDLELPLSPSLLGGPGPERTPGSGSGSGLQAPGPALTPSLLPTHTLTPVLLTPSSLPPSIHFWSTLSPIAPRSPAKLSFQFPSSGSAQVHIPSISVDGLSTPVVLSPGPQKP
Summary of the method: as §1

GABPA = target: T3, GABPA (Homo sapiens, UniProt Q06546 1-454)
T3 sequence: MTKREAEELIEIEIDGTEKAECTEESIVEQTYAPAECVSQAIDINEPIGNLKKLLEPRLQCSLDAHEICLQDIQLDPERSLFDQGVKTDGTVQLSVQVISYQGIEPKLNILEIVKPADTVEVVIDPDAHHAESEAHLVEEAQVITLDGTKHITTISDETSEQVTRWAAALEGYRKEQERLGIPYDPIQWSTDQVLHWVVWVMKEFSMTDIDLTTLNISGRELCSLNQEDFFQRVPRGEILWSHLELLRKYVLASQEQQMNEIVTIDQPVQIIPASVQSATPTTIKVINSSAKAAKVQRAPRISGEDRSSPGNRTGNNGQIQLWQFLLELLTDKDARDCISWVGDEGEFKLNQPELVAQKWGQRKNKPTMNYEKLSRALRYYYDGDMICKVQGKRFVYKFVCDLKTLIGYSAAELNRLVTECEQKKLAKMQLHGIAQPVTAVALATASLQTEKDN
Summary of the method: as §1

ERG = target: T4, ERG (Homo sapiens, UniProt P11308 1-479)
T4 sequence: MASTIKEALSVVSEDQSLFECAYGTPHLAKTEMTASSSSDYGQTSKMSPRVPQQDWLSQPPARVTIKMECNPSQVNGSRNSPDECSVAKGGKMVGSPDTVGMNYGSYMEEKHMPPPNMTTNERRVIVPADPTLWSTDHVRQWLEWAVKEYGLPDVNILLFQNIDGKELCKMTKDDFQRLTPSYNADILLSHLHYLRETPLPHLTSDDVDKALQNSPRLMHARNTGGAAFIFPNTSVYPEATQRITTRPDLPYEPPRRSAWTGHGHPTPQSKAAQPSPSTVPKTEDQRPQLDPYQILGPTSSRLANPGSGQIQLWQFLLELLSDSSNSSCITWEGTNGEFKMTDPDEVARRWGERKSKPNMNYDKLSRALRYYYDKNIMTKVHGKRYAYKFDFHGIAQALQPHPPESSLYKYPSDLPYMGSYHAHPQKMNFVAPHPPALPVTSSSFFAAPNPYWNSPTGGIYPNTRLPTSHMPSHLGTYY
Summary of the method: as §1

ELF1 = ELF1 (Homo sapiens, UniProt P32519 1-619)
Summary of the method: as §1

EHF = target: T5, EHF (Homo sapiens, UniProt Q9NZC4 1-300)
T5 sequence: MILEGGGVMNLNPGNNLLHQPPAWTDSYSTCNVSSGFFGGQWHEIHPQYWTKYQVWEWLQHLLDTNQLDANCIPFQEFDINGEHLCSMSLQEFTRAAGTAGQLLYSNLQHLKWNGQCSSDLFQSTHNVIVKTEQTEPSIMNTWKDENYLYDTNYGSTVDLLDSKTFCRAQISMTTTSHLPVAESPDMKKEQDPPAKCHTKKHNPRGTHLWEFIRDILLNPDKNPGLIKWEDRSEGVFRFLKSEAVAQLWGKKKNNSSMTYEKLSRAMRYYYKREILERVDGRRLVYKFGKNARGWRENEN
Summary of the method: as §1

SPI1 = SPI1 (Homo sapiens, UniProt P17947 1-270)
Summary of the method: as §1

SPIB = SPIB (Homo sapiens, UniProt Q01892 1-262)
Summary of the method: as §1

ELK3 = target: T6, ELK3 (Homo sapiens, UniProt P41970 1-407)
T6 sequence: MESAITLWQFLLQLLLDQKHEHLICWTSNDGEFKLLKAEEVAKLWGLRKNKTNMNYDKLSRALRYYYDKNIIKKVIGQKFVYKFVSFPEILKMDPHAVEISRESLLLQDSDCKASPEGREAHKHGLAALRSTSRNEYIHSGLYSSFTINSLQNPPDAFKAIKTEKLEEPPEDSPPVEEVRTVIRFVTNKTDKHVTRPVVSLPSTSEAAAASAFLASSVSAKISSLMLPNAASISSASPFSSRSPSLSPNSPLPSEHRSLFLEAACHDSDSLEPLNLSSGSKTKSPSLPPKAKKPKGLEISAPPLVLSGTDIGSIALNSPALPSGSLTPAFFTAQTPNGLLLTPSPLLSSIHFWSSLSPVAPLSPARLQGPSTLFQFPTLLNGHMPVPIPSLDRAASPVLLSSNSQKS
Summary of the method: as §1

Sequence of ELF1 (P32519 whole entry): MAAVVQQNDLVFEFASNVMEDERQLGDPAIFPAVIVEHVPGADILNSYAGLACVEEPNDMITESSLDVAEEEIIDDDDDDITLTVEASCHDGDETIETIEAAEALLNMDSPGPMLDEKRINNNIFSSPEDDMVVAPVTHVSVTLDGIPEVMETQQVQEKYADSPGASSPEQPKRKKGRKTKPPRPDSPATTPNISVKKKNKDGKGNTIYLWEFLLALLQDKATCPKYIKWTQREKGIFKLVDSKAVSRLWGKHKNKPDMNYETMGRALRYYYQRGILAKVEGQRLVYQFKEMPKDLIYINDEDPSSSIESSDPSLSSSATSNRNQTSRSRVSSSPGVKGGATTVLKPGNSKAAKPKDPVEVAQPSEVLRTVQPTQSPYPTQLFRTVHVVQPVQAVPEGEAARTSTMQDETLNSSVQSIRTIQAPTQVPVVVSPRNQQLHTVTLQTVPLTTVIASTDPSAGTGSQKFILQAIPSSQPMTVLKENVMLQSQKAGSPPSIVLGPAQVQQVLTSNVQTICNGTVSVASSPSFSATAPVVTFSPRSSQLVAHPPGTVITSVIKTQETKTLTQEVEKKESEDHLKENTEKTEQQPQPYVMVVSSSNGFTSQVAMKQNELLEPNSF
Sequence of SPIB (Q01892 whole entry): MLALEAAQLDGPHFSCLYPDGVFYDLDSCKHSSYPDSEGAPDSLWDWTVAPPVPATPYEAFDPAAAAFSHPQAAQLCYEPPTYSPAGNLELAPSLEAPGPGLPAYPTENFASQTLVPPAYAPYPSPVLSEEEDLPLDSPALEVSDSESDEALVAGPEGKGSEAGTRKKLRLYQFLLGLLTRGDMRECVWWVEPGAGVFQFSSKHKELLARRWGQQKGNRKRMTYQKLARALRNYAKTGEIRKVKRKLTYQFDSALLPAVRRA

Sequence	binding signal (FLI1)	binding signal (ELK1)	binding signal (GABPA)	binding signal (ERG)	binding signal (ELF1)	binding signal (EHF)	binding signal (SPI1)	binding signal (SPIB)	binding signal (ELK3)
CTCTAA	1.3 fold enrichment (6-mer frequency, TF over GST control)	1.33 fold enrichment (6-mer frequency, TF over GST control)	1.28 fold enrichment (6-mer frequency, TF over GST control)	1.32 fold enrichment (6-mer frequency, TF over GST control)	1.37 fold enrichment (6-mer frequency, TF over GST control)	1.41 fold enrichment (6-mer frequency, TF over GST control)	1.35 fold enrichment (6-mer frequency, TF over GST control)	1.25 fold enrichment (6-mer frequency, TF over GST control)	1.43 fold enrichment (6-mer frequency, TF over GST control)
CTCCAG	1.08 fold enrichment (6-mer frequency, TF over GST control)	1.12 fold enrichment (6-mer frequency, TF over GST control)	1.26 fold enrichment (6-mer frequency, TF over GST control)	1.16 fold enrichment (6-mer frequency, TF over GST control)	1.19 fold enrichment (6-mer frequency, TF over GST control)	1.17 fold enrichment (6-mer frequency, TF over GST control)	1.21 fold enrichment (6-mer frequency, TF over GST control)	1.23 fold enrichment (6-mer frequency, TF over GST control)	1.29 fold enrichment (6-mer frequency, TF over GST control)
CCTACA	1.35 fold enrichment (6-mer frequency, TF over GST control)	1.26 fold enrichment (6-mer frequency, TF over GST control)	1.33 fold enrichment (6-mer frequency, TF over GST control)	1.21 fold enrichment (6-mer frequency, TF over GST control)	1.19 fold enrichment (6-mer frequency, TF over GST control)	1.18 fold enrichment (6-mer frequency, TF over GST control)	1.16 fold enrichment (6-mer frequency, TF over GST control)	1.17 fold enrichment (6-mer frequency, TF over GST control)	1.19 fold enrichment (6-mer frequency, TF over GST control)
ATATAT	1.47 fold enrichment (6-mer frequency, TF over GST control)	1.38 fold enrichment (6-mer frequency, TF over GST control)	1.44 fold enrichment (6-mer frequency, TF over GST control)	1.38 fold enrichment (6-mer frequency, TF over GST control)	1.47 fold enrichment (6-mer frequency, TF over GST control)	1.4 fold enrichment (6-mer frequency, TF over GST control)	1.37 fold enrichment (6-mer frequency, TF over GST control)	1.42 fold enrichment (6-mer frequency, TF over GST control)	1.4 fold enrichment (6-mer frequency, TF over GST control)
TTGTAG	1.13 fold enrichment (6-mer frequency, TF over GST control)	1.19 fold enrichment (6-mer frequency, TF over GST control)	1.12 fold enrichment (6-mer frequency, TF over GST control)	1.12 fold enrichment (6-mer frequency, TF over GST control)	1.14 fold enrichment (6-mer frequency, TF over GST control)	1.11 fold enrichment (6-mer frequency, TF over GST control)	1.07 fold enrichment (6-mer frequency, TF over GST control)	1.23 fold enrichment (6-mer frequency, TF over GST control)	1.2 fold enrichment (6-mer frequency, TF over GST control)
CGAAAC	1.14 fold enrichment (6-mer frequency, TF over GST control)	1.15 fold enrichment (6-mer frequency, TF over GST control)	1.08 fold enrichment (6-mer frequency, TF over GST control)	1.21 fold enrichment (6-mer frequency, TF over GST control)	1.23 fold enrichment (6-mer frequency, TF over GST control)	1.17 fold enrichment (6-mer frequency, TF over GST control)	1.21 fold enrichment (6-mer frequency, TF over GST control)	1.16 fold enrichment (6-mer frequency, TF over GST control)	1.07 fold enrichment (6-mer frequency, TF over GST control)
ATAAAG	1.01 fold enrichment (6-mer frequency, TF over GST control)	1.01 fold enrichment (6-mer frequency, TF over GST control)	1.05 fold enrichment (6-mer frequency, TF over GST control)	1.12 fold enrichment (6-mer frequency, TF over GST control)	1.06 fold enrichment (6-mer frequency, TF over GST control)	1.11 fold enrichment (6-mer frequency, TF over GST control)	1.21 fold enrichment (6-mer frequency, TF over GST control)	1.1 fold enrichment (6-mer frequency, TF over GST control)	1.12 fold enrichment (6-mer frequency, TF over GST control)
